High-throughput results deposited in PubChem by National Center for Advancing Translational Sciences (NCATS).
Hits are enriched below; roughly 9% of the tested compounds scored in any of these assays.
HP1b binding inh = HTS for Inhibitors of HP1-beta Chromodomain Interactions with Methylated Histone Tails; AID 540317, 2011; Potency, µM (doses to about 114 µM), for inactives: at the top dose activity change, negative = inhibition, most hits filed as inhibitors; hit rate 0.56% among 390,000; AlphaScreen HP1-beta / biotin-H3K9me3 peptide binding; further: nearly all actives have a fitted effect of over 70% in size
Target sequence (P83916 whole entry, looked up): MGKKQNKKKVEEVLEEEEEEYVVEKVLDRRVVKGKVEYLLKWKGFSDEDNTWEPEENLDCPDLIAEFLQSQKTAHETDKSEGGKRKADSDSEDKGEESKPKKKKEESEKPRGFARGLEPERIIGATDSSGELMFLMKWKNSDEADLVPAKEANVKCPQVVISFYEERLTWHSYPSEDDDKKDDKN
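Compound inhibition of the preformed complex between 50 nM HP1-beta and 50 nM biotinylated H3K9me3 peptide was read by AlphaScreen. Buffer was PBS pH 7.4 with 0.01% Tween-20. Incubations ran 30 min at room temperature, with 10 ug/mL donor/acceptor beads.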
G9a block = qHTS Assay for Inhibitors of Histone Lysine Methyltransferase G9a | Histone-lysine N-methyltransferase EHMT2 (Homo sapiens), Q96KQ7 | G9a H3K9 monomethylation, AlphaScreen, 2 h | Potency, µM (highest dose often 102 µM), for inactives: at the highest dose activity, negative = inhibition, hits mostly inhibitors | hit rate 8.8% among 350,000; further: on the % scale 0 is the no-effect control and ±100 the full control effect; nearly all actives have a fitted effect of over 75% in size
Target sequence (Q96KQ7 913-1193 limits assumed): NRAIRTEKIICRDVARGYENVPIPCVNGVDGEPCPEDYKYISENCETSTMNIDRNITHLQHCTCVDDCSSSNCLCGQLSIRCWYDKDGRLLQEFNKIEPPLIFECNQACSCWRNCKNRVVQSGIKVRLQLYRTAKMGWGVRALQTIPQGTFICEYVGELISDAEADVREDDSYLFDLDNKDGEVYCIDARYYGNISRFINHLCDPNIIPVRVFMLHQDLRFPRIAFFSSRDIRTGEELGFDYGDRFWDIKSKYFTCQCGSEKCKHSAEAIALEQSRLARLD
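Readings reflect AlphaScreen signal from monomethyl-H3K9 antibody detection. HMT at 20 nM; substrate b-H3K9 500 nM; cofactor SAM 20 uM; 2 h RT reaction; compounds tested as titrations in qHTS with 15 min preincubation.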
12-LOX inh = Primary qHTS assay for inhibitors of human arachidonate 12S-lipoxygenase (ALOX12): Round 2 | Polyunsaturated fatty acid lipoxygenase ALOX12 (Homo sapiens), P18054 | purified 12hLO, xylenol orange hydroperoxide absorbance | Potency, µM (titrated, usually from 108 µM), for the others: at the top dose activity change, negative = inhibition, usual class: inhibitors | hit rate 1.1% among 580,000 | AID 1671190, 2021; further: on the % scale 0 is the no-effect control and ±100 the full control effect
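Purified human 12hLO at 150 nM in 25 mM Hepes, 0.01% Triton X-100, pH 7.0, preincubated 15 min at room temperature with compound. Reaction started with 40 uM arachidonic acid, 30 min at room temperature. Hydroperoxide measured by Fe-xylenol orange, 573/405 nm absorbance ratio.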
JMJD2A Tudor inh = qHTS Assay for Inhibitors of JMJD2A-Tudor Domain; Potency, µM (highest dose often 114 µM), inactives show top-dose activity change, negative = inhibition, actives largely listed as inhibitors; AlphaScreen JMJD2A-Tudor / H3K4me3 peptide binding; Lysine-specific demethylase 4A (Homo sapiens), O75164; hit rate 4.4% among 390,000; further: on the % scale 0 is the no-effect control and ±100 the full control effect; nearly all actives have a fitted effect of over 50% in size
PLK1 PBD block = qHTS for Inhibitors of PLK1-PDB (polo-like kinase 1 - polo-box domain): Primary Screen; hit rate 2.8% among 360,000; Plk1 PBD binding of FITC phosphopeptide, fluorescence polarization; Serine/threonine-protein kinase PLK1 (Homo sapiens), P53350; Potency, µM, for the others: max response, negative = inhibition, most hits filed as inhibitors; further: series mostly up to about 57 µM; on the % scale 0 is the no-effect control and ±100 the full control effect; nearly all actives have a fitted effect of over 65% in size
BAZ2B inh = qHTS Assay for Inhibitors of BAZ2B; Bromodomain adjacent to zinc finger domain protein 2B (Homo sapiens), Q9UIF8; AlphaScreen BAZ2B-H3K14Ac peptide displacement; Potency, µM (top dose mostly 114 µM), without a hit: at the top dose activity change, negative = inhibition, actives largely listed as inhibitors; hit rate 4.4% among 360,000; AID 504333, 2011; further: on the % scale 0 is the no-effect control and ±100 the full control effect; nearly all actives have a fitted effect of over 60% in size
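Multi-concentration screen (max 110 uM) measuring displacement of acetylated histone H3 peptide from BAZ2B by AlphaScreen, using 50 nM protein, 50 nM peptide and 10 ug/mL streptavidin donor plus Ni-chelate acceptor beads.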
* hit, by the source's call; ? = inconclusive; . = not tested or not shown; [ ] = another dose, or the depositor's remark. The call rests on the fitted dose curve; in most records, active means well fitted curve in the direction sought with a large enough effect; inconclusive means small, poorly fitted or top-dose-only effect, or another doubt; inactive means no such curve, though single readings can be large; an effect the other way counts as inactive or inconclusive. Potency means the concentration at half of the fitted maximal effect.

SMILES	HP1b binding inh	G9a block	12-LOX inh	JMJD2A Tudor inh	PLK1 PBD block	BAZ2B inh
O=C1/C(=C/c2ccc(O)cc2)SC(=S)N1CC1CCCO1 (configuration not stated)	-22.4%	?	0.0%	?	94.4%	?
Cc1ccc(Cl)cc1N1CCN(C(=S)NCCc2ccccc2)CC1	49.0%	7.5%	35.5µM*	11.2%	-9.1%	1.3%
CCN1CCN(C(=O)C(=O)c2cn(CC(=O)N3CCCCCC3)c3ccccc23)CC1	2.8%	50.1µM*	-5.7%	-18.1%	3.0%	-14.2%
COc1ccc(OC)c2sc(NC(=O)C(C)C)nc12	14.2%	-41.8%[59 µM]	3.7%	-13.9%	-8.0%	-8.6%
Cc1ccc(C2Cn3nnc(-c4noc(Cc5cccc(F)c5)n4)c3CO2)cc1 (configuration not stated)	.	.	62.8%	.	.	.
Cc1ccccc1C(=O)c1cccn1CC(=O)NCc1ccccc1	22.3%	-6.1%	-6.0%	-4.5%	2.9%	-1.2%
Cc1cc(NC(=O)COC(=O)CSc2nc3cc(Cl)ccc3n2Cc2ccccc2)no1	-10.7%	14.4%[59 µM]	0.0%	4.6%[11.4 µM]	?	14.9%
O=C(/C=C\c1ccco1)Nc1ccc(N2CCN(C(=O)c3ccccc3)CC2)cc1	-11.8%	?	16.4%	-27.1%	-8.3%	70.8µM*
COc1ccccc1/C=C/C(=O)Nc1nc(N)n(-c2ccccc2)n1	42.3%	14.1%	407.3%	-15.6%	-13.5%	56.2µM*
Cc1nc(NS(=O)(=O)c2ccc(Cl)s2)c2c3c(sc2n1)CCCC3	18.2%	50.1µM*	?	-26.2%	?	-29.1%
COc1ccc(/C=N/N=C2/CC(C)(C)Cc3n[nH]c(=O)cc32)cc1	40.9%	35.5µM*	-7.9%	-4.2%	-4.5%	-30.2%
O=C(C[C@H]1C/C=C\CC[C@@H](Cc2ccc(F)cc2)C(=O)O[C@H](c2ccccc2)CNC1=O)N[C@H](CO)Cc1ccccc1	20.8%	.	?	-6.8%	-3.4%	.
COc1ccc(NC(=O)CSc2ccc(F)cc2)cc1S(=O)(=O)N1CCCCC1	37.7%	17.4%	-2.7%	-13.5%	-24.1%	4.8%
Cc1ccc(S(=O)(=O)N2CCCCC2)cc1NC(=O)COC(=O)C1CC2C=CC1C2 (configuration not stated)	1.6%	20.6%	12.0%	-16.0%	0.0%	2.2%
CN(C)S(=O)(=O)c1cccc(-c2nnc(SCc3cc(Cl)cc4c3OCOC4)n2N)c1	?	8.91µM*	?	39.8µM*	9.47µM*	-27.1%
NC(=O)CSc1oc(-c2ccco2)nc1S(=O)(=O)c1ccc(Cl)cc1	11.2%	31.6µM*	28.2µM*	-18.6%	-25.9%	-24.6%
CC(C)NC(=O)/C(=C/c1ccco1)c1ccccc1	9.7%	.	5.9%	-9.1%	-17.3%	-7.5%
CCOc1ccc(-c2cccc(NS(=O)(=O)c3ccc(F)cc3F)c2)nn1	16.2%[57 µM]	-5.2%[59 µM]	-18.1%	-16.9%	.	-12.1%
CCOc1ccc(Nc2ncnc(N)n2)cc1	15.9%	-2.5%[12.7 µM]	1.1%	-9.4%	-0.5%	-11.8%
CCC[n+]1cn(/C(C(=S)Nc2cccc(Cl)c2C)=C(/[O-])c2ccc(OC)c(OC)c2)c2ccccc21	-18.6%	39.8µM*	-19.6%	?	-13.4%	?
Cc1ccc(-n2ccnc(NCc3ccccc3)c2=O)cc1C	-15.8%	?	-23.1%	-17.2%	.	?
CC1c2cc3c(cc2CCN1CC(=O)Nc1ccccc1)OCCCO3 (configuration not stated)	25.0%	.	33.2%	-13.6%	-12.6%	6.5%[57.1 µM]
COc1ccc(-c2csc(NC(=O)CN3C(=O)C4CCCCC4C3=O)n2)cc1OC (configuration not stated)	-8.6%	-10.5%	?	-34.7%	2.6%	?
CC(=O)C1=C(C)NC(SCC(=O)c2ccc(Cl)cc2)=C(C#N)C1CC(C)C (configuration not stated)	38.4%	0.794µM*	-14.5%	?	-26.1%	?
COC(=O)c1sccc1NC(=O)CN1CCN(c2ccc(F)cc2)CC1	-13.6%	44.7µM*	-21.4%	?	-4.6%	?
SMILES	HP1b binding inh	G9a block	12-LOX inh	JMJD2A Tudor inh	PLK1 PBD block	BAZ2B inh
O=S(=O)(NCCc1csc2nc(-c3ccc(F)cc3)nn12)c1ccc(F)c(C(F)(F)F)c1	.	.	4.7%	.	.	.
CCOC(=O)N1CCN(c2ncnc3c2[nH]c2ccc(F)cc23)CC1	24.6%	7.1%[59 µM]	-15.9%	3.5%	0.4%	-2.8%
COc1ccc(-c2nncnn2)cc1	-38.7%	?	.	?	-7.5%	44.7µM*
O=C(/C=C\c1ccccc1)Nc1ccc(NC(=O)c2ccco2)cc1	?	-7.3%	-13.8%	10µM*	3.36µM*	-8.6%
O=C(NC(=S)Nc1c(Cl)cc(Cl)cc1Cl)c1ccccc1	.	.	35.5µM*	.	-2.8%	.
COc1ccc(NC(=O)CSc2nc3[nH]ncc3c(=O)[nH]2)cc1OC	34.2%	44.7µM*	-0.6%	?	-2.0%	-24.1%
O=C(CSc1ccc(Cl)cc1)Nn1cnnc1	83.0%	2.0%	8.5%	13.6%	10.6µM*	13.4%
CCCOc1ccc(OCCN2CCCC(C)C2)cc1 (configuration not stated)	38.8%	14.1µM*	?	?	2.8%	56.2µM*
CCC(C)NS(=O)(=O)c1ccc(S(=O)(=O)N2CC=C(c3ccc(F)cc3)CC2)cc1 (configuration not stated)	?	10µM*	-19.2%	?	?	-25.9%
CC1=C(C)CC(C(=O)N2CCN(Cc3ccc(C)cc3)CC2)C(C(=O)O)C1 (configuration not stated)	.	.	10.8%	.	.	.
O=C(Cn1nc(-c2ccccc2)c2ccccc2c1=O)NCC1CCCO1 (configuration not stated)	54.6%	-6.2%	-10.0%	10.7%	-3.0%	4.9%
CCCOC(=O)c1c(N)sc(C(=O)OCC)c1C	8.9%	2.8%[59 µM]	10.0%	-8.0%	?	10.2%
COc1ccccc1/C=N/N1C(=O)C(CC(=O)Nc2ccc([N+](=O)[O-])cc2OC)SC1=Nc1cccc(C)c1C (configuration not stated)	.	.	-14.4%	.	.	?
O=C(NCc1ccco1)c1ccc2c(c1)C(=O)N(C1CCCCC1)C2=O	19.4%	21.9%	-5.6%	?	-5.2%	-15.2%
CCOc1cccc(CN2CCN(c3cccc(C(F)(F)F)c3)CC2)c1O	17.5%	-36.2%[12.7 µM]	?	-22.6%	-3.7%	-14.7%
O=C(CNS(=O)(=O)c1ccccc1)NCC(=O)OCc1ccc(Br)cc1	-3.4%	2.1%	-0.4%	?	11.9µM*	3.7%
O=C1N=C(N2CCCC2C(=O)O)S/C1=C\c1ccco1 (configuration not stated)	?	25.1µM*	-20.9%	?	3.36µM*	79.4µM*
NNC(=O)c1ccc2c(c1)S(=O)(=O)NNC2=O	76.5%	11.2µM*	?	28.2µM*	?	-31.8%
